Max dye-equivalent concentration data for 53 molecules are collected here from PubChem BioAssay AID589 (National Center for Advancing Translational Sciences (NCATS), 2007).

The campaign covered roughly 59,000 compounds. About 6,200 (11%) were called active. Inconclusive results (about 9%) are left out. No stated cut-off is given here; in the data, active means max dye-equivalent concentration above about 10 nM; inconclusive means mostly about 1.1 nM to 9.6 nM; inactive means weaker than that. This excerpt belongs to a sample that is enriched for actives.

A short description of the assay: qHTS Assay for Spectroscopic Profiling in 4-MU Spectral Region. To be noted: compound autofluorescence, 340/450 nm, 4-MU equivalents; stronger effect = higher value. The gist of the method: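 Compounds in 100 mM Tris, pH 8.0, incubated 15 min at room temperature, then fluorescence read at 340 nm excitation/450 nm emission. Signal converted to 4-MU dye-equivalent concentration using an on-plate six-point 4-MU standard curve.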
(Quantitative high-throughput screening tests each substance at several concentrations.)
Turning to `O=C(COc1ccccc1F)NC1CC1`, the max dye-equivalent concentration result was “inactive”.
Under `CC1(C)Cc2c(sc3nc4n(c(=N)c23)CCCCC4)CO1` stands “inactive”; under `CC(C)C(=O)N1CCN(c2nc(-c3ccccc3)c3c(c2C#N)CC(C)(C)OC3)CC1`, 190 nM (active).
To `O=C(Cn1c(=O)n(Cc2ccco2)c(=O)c2ccccc21)NCC1CCCO1` (stereo not drawn) belongs “inactive”.
Under `Cn1c(C(=O)NCCN2CCc3ccccc3C2)cc2c(=O)[nH]c3ccccc3c21` stands “inactive”.
As to `C=C(C)c1cccc(C(C)(C)NC(=O)N2CCN(c3ncccn3)CC2)c1`, the max dye-equivalent concentration result was “inactive”.
To `Cc1cc(C)c(C)c(S(=O)(=O)Nc2ccc(O)cc2)c1C` belongs “inactive”; to `O=c1c(-c2ccc(F)cc2)nc2cnc(N3CCOCC3)nc2n1-c1ccccc1`, 23 nM (active).
Under `Cc1noc(C)c1S(=O)(=O)Nc1ccc(C(=O)O)cc1` stands “inactive”.
For the molecule `COc1ccc(S(=O)(=O)N2CCN(C(=O)c3cccs3)CC2)cc1OC`, the max dye-equivalent concentration is 3300 nM (active).
Under `CCC(C(=O)N1CCOCC1)n1c(C(=O)OC)cc2occc21` (stereo not drawn) stands “inactive”.
To `COc1cccc(Oc2ccc(N)cc2)c1` belongs “inactive”.
As for `CCNc1ncc2ncc(=O)n(CCc3ccccc3)c2n1`, the max dye-equivalent concentration was 75 nM (active).
Under `COc1ccc(OCc2ccc(-c3nc4ccccc4c(=O)n3N)o2)cc1` stands “inactive”; under `CCCCCn1c(SCCC(C)C)nc2c1c(=O)[nH]c(=O)n2C`, “inactive”.
To `Cc1cc(Cl)ccc1OCC(=O)Oc1c(Cl)c(Cl)c(Cl)c(Cl)c1Cl` belongs “inactive”; to `O=C(Nc1cccc(Cl)c1)OCc1ccccn1`, “inactive”.
Regarding `CCOc1ccc(-c2nnc3ccc(SC)nn23)cc1`, the max dye-equivalent concentration is 12 nM (active).
To `Cc1ccc(NC(=O)CCN2CCc3ccccc3C2)cc1` belongs “inactive”; to `COc1ccccc1CN1CC2(CCN(S(=O)(=O)c3ccccc3)CC2)C1`, “inactive”.
Take `Cc1ccccc1-c1nnn(CC(=O)c2ccc(S(=O)(=O)N3CCCC3)cc2)n1`: the max dye-equivalent concentration entry was “inactive”.
Take `COc1ccc(S(=O)(=O)Nc2ccc3c(c2)OCO3)cc1Cl`: the max dye-equivalent concentration result was “inactive”.
As for `Cc1ccc(S(=O)(=O)N2CCCC2C(=O)NCc2ccco2)cc1` (stereo not drawn), the max dye-equivalent concentration entry was “inactive”.
Under `Cn1nnnc1SCC(=O)N1CCN(C(c2ccccc2)c2ccccc2)CC1` stands “inactive”; under `Cc1cc(NC(=O)c2cnn3cccnc23)n(-c2ccccc2)n1`, “inactive”.
With `Cc1ccc(C(=O)CS(C)(=O)=O)cc1`, the max dye-equivalent concentration is 20 nM (active).
Consider `COc1ccc(OC)c(NC(=O)Cn2c(=O)oc3ccccc32)c1`, for which the max dye-equivalent concentration result is “inactive”.
To `CCOC(=O)N1CCC(NC(=O)Cc2cn(C)c3ccccc23)CC1` belongs “inactive”.
For the molecule `CCn1c(=N)n(CC(=O)c2cccc(OC)c2)c2ccccc21`, the max dye-equivalent concentration entry is “inactive”.
As for `CCNCc1cc2cc(C)ccc2[nH]c1=O`, the max dye-equivalent concentration was 49 nM (active).
To `c1ccc2c(Nc3ccncc3)nc(-c3ccoc3)nc2c1` belongs “inactive”; to `CCOC(=O)C(C(=O)OCC)C(C#N)c1ccccc1` (stereo not drawn), “inactive”.
With `CCC(=O)Nc1nc(OC)cc(OC)n1`, the max dye-equivalent concentration entry is “inactive”.
To `Cc1cc(NC(=O)CCC(=O)N(c2ccccc2)C(C(=O)NC2CCCC2)c2ccncc2)no1` (stereo not drawn) belongs “inactive”; to `COc1ccc(-n2c(SCC(=O)NCc3cccs3)nnc2-c2ccoc2C)cc1`, 23 nM (active).
Under `COc1cccc(NC(=O)c2ccccc2SC)c1` stands “inactive”.
Under `CC(Sc1nncn1C)C(=O)Nc1ccccc1-c1ccccc1` (stereo not drawn) stands “inactive”; under `CCCOc1ccc(NC(=O)C2CCCNC2=O)cc1` (stereo not drawn), “inactive”.
As to `COc1ccc(Br)c2c1C[C@H](C(=O)O)CC2`, the max dye-equivalent concentration entry was “inactive”.
To `COc1ccccc1Cc1nc(-c2ccc(C)cc2)no1` belongs 16 nM (active); to `Cc1ccc(-c2noc(CN3CCN(Cc4ccccc4)CC3)n2)cc1`, “inactive”; to `CCN(CC)S(=O)(=O)c1ccc2nc(COC(=O)c3n[nH]c4ccccc34)[nH]c2c1`, “inactive”.
Under `O=C(NC(=O)c1ccc(Cl)c(Cl)c1)OC1CCS(=O)(=O)C1` (stereo not drawn) stands “inactive”; under `Cc1noc(C)c1-c1nccc(N2CCOCC2)n1`, “inactive”; under `CCOc1cc(NC(=O)c2ccco2)c(OCC)cc1NC(=O)COc1ccccc1`, 85 nM (active).
Regarding `C[C@H](NC(=O)NCCc1ccccc1)C(=O)O`, the max dye-equivalent concentration result was “inactive”.
Under `CC(C)Cc1ccc(S(=O)(=O)N2CCN(C(=O)c3ccco3)CC2)cc1` stands “inactive”.
To `CCC(CC)C(=O)Nc1cccc(C(=O)N2CCCC2)c1` belongs “inactive”; to `COC(=O)c1ccc(NCC(=O)c2ccccc2)cc1`, “inactive”; to `O=C(C1=C(O)C(=O)N(Cc2ccccc2)C1c1cccnc1)c1ccco1` (stereo not drawn), “inactive”.
With `CCC(C)Sc1nc2c(c(=O)[nH]c(=O)n2C)n1CC(O)COc1cccc2ccccc12` (stereo not drawn), the max dye-equivalent concentration entry was “inactive”.
For the molecule `O=C(Cn1cc(C(=O)c2cccs2)c2ccccc21)NCc1cccs1`, the max dye-equivalent concentration is 29 nM (active).
Under `CC1(c2ccccc2Cl)NC(=O)N(CC(=O)NC(=O)NCc2ccco2)C1=O` (stereo not drawn) stands “inactive”.
